Data from PubChem BioAssay (NCATS).
Results filed as inconclusive are left out. Active and inactive are the calls of the source. Calls come from the whole dose curve; as a rule, active = well fitted curve in the direction sought with a large enough effect; inconclusive = small, poorly fitted or top-dose-only effect, or another doubt; inactive = no such curve, though single readings can be large; an effect the other way counts as inactive or inconclusive.

Experiments:
[1] = biological target: Ubiquitin carboxyl-terminal hydrolase 1 (Homo sapiens) (UniProt O94782); assay: Inhibitors of USP1/UAF1: Pilot qHTS (AID 504865); note: nearly all actives have a fitted effect of over 35% in size
Outline: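 Enzyme-free wells gave the negative control, while test wells held 1nM USP1/UAF1 preincubated with compound for 15 min at room temperature. Ub-Rho at 150nM final started the reaction, and fluorescence at 480/540 nm was recorded kinetically.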

[2] = biological target: Luciferin 4-monooxygenase (Photinus pyralis) (UniProt P08659); assay: Biochemical firefly luciferase enzyme assay for NPC (AID 624030); note: nearly all actives have a fitted effect of over 70% in size
Outline: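 Counter-screen for direct inhibition of the luciferase enzyme by approved-drug library compounds, run at 10 nM enzyme in 50 mM Tris acetate (final). Luminescence was read within 5 min of enzyme-buffer addition and normalized to PTC124 versus DMSO (0%).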

[3] = S16 Schwann cell viability assay (CellTiter-Glo assay) (AID 624031); note: nearly all actives have a fitted effect of over 70% in size
Outline: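 Rat S16 Schwann cells without reporter constructs received compound or DMSO for 24 h at 37 °C under 5% CO2. Cellular ATP was then quantified by CellTiter-Glo luminescence, with vehicle wells defined as 0% activity and cell-free wells as reference.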

[4] = biological target: Glutathione peroxidase 1 (Homo sapiens) (UniProt P07203); assay: Primary qHTS Assay for Inhibitors of Recombinant Selenoprotein Glutathione Peroxidase 1 (GPX1) (AID 1845191); note: nearly all actives have a fitted effect of over 65% in size
Outline: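 Recombinant GPX1 (10 nM final) was preincubated with compound for 30 min at room temperature, then reacted with 1 mM GSH, 0.5 mM CHP, 0.5 mM NADPH and 100 nM glutathione reductase; NADPH fluorescence (340/450 nm) was read at 0 and 15 min.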

[5] = biological target: Phospholipid hydroperoxide glutathione peroxidase GPX4 (Homo sapiens) (UniProt P36969); assay: Primary qHTS Assay for Inhibitors of Recombinant Selenoprotein Glutathione Peroxidase 4 (GPX4) (AID 1845192); note: nearly all actives have a fitted effect of over 65% in size
Outline: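 GR-coupled readout: 100 nM GR, 1 mM GSH, 0.5 mM NADPH; NADPH fluorescence (ex 340/em 450 nm) read at t=0 and after 15 min RT. GPX4 200 nM, preincubated 30 min with compound; substrate 0.5 mM CHP.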

[6] = qHTS profiling for inhibitors of Plasmodium falciparum proliferation (AID 504749); note: nearly all actives have a fitted effect of over 60% in size; conditions: P. falciparum in erythrocytes, SYBR Green DNA, 72 h
Outline: (§1)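 Parasite proliferation within erythrocytes, 72 h exposure. Endpoint: SYBR Green I fluorescence after overnight lysis at room temperature. Controls: 0.29 uM artemisinin, DMSO.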

3D7 = assay: as above; conditions: P. falciparum in erythrocytes, SYBR Green DNA, 72 h; series mostly up to 28.7 µM
Outline: as §1

7G8 = assay: as above; conditions: P. falciparum in erythrocytes, SYBR Green DNA, 72 h; series mostly up to 28.7 µM
Outline: as §1

AA1029 = assay: as above; conditions: P. falciparum in erythrocytes, SYBR Green DNA, 72 h; series mostly up to 28.7 µM
Outline: as §1

AS120 = assay: as above; conditions: P. falciparum in erythrocytes, SYBR Green DNA, 72 h; series mostly up to 28.7 µM
Outline: as §1

ATS189 = assay: as above; conditions: P. falciparum in erythrocytes, SYBR Green DNA, 72 h; series mostly up to 28.7 µM
Outline: as §1

ATS95 = assay: as above; conditions: P. falciparum in erythrocytes, SYBR Green DNA, 72 h; series mostly up to 28.7 µM
Outline: as §1

C2A = assay: as above; conditions: P. falciparum in erythrocytes, SYBR Green DNA, 72 h; series mostly up to 28.7 µM
Outline: as §1

CP185 = assay: as above; conditions: P. falciparum in erythrocytes, SYBR Green DNA, 72 h; series mostly up to 28.7 µM
Outline: as §1

CP191 = assay: as above; conditions: P. falciparum in erythrocytes, SYBR Green DNA, 72 h; series mostly up to 28.7 µM
Outline: as §1

CP192 = assay: as above; conditions: P. falciparum in erythrocytes, SYBR Green DNA, 72 h; series mostly up to 28.7 µM
Outline: as §1

CP194 = assay: as above; conditions: P. falciparum in erythrocytes, SYBR Green DNA, 72 h; series mostly up to 28.7 µM
Outline: as §1

CP201 = assay: as above; conditions: P. falciparum in erythrocytes, SYBR Green DNA, 72 h; series mostly up to 28.7 µM
Outline: as §1

CP203 = assay: as above; conditions: P. falciparum in erythrocytes, SYBR Green DNA, 72 h; series mostly up to 28.7 µM
Outline: as §1

CP211 = assay: as above; conditions: P. falciparum in erythrocytes, SYBR Green DNA, 72 h; series mostly up to 28.7 µM
Outline: as §1

CP215 = assay: as above; conditions: P. falciparum in erythrocytes, SYBR Green DNA, 72 h; series mostly up to 28.7 µM
Outline: as §1

CP217 = assay: as above; conditions: P. falciparum in erythrocytes, SYBR Green DNA, 72 h; series mostly up to 28.7 µM
Outline: as §1

CP237 = assay: as above; conditions: P. falciparum in erythrocytes, SYBR Green DNA, 72 h; series mostly up to 28.7 µM
Outline: as §1

CP238 = assay: as above; conditions: P. falciparum in erythrocytes, SYBR Green DNA, 72 h; series mostly up to 28.7 µM
Outline: as §1

CP247 = assay: as above; conditions: P. falciparum in erythrocytes, SYBR Green DNA, 72 h; series mostly up to 28.7 µM
Outline: as §1

CP250 = assay: as above; conditions: P. falciparum in erythrocytes, SYBR Green DNA, 72 h; series mostly up to 28.7 µM
Outline: as §1

CP252 = assay: as above; conditions: P. falciparum in erythrocytes, SYBR Green DNA, 72 h; series mostly up to 28.7 µM
Outline: as §1

CP256 = assay: as above; conditions: P. falciparum in erythrocytes, SYBR Green DNA, 72 h; series mostly up to 28.7 µM
Outline: as §1

CP260 = assay: as above; conditions: P. falciparum in erythrocytes, SYBR Green DNA, 72 h; series mostly up to 28.7 µM
Outline: as §1

CP262 = assay: as above; conditions: P. falciparum in erythrocytes, SYBR Green DNA, 72 h; series mostly up to 28.7 µM
Outline: as §1

CP265 = assay: as above; conditions: P. falciparum in erythrocytes, SYBR Green DNA, 72 h; series mostly up to 28.7 µM
Outline: as §1

CP266 = assay: as above; conditions: P. falciparum in erythrocytes, SYBR Green DNA, 72 h; series mostly up to 28.7 µM
Outline: as §1

CP268 = assay: as above; conditions: P. falciparum in erythrocytes, SYBR Green DNA, 72 h; series mostly up to 28.7 µM
Outline: as §1

CP269 = assay: as above; conditions: P. falciparum in erythrocytes, SYBR Green DNA, 72 h; series mostly up to 28.7 µM
Outline: as §1

CP286 = assay: as above; conditions: P. falciparum in erythrocytes, SYBR Green DNA, 72 h; series mostly up to 28.7 µM
Outline: as §1

CP291 = assay: as above; conditions: P. falciparum in erythrocytes, SYBR Green DNA, 72 h; series mostly up to 28.7 µM
Outline: as §1

CP297 = assay: as above; conditions: P. falciparum in erythrocytes, SYBR Green DNA, 72 h; series mostly up to 28.7 µM
Outline: as §1

CP305 = assay: as above; conditions: P. falciparum in erythrocytes, SYBR Green DNA, 72 h; series mostly up to 28.7 µM
Outline: as §1

CP315 = assay: as above; conditions: P. falciparum in erythrocytes, SYBR Green DNA, 72 h; series mostly up to 28.7 µM
Outline: as §1

CP329 = assay: as above; conditions: P. falciparum in erythrocytes, SYBR Green DNA, 72 h; series mostly up to 28.7 µM
Outline: as §1

CP335 = assay: as above; conditions: P. falciparum in erythrocytes, SYBR Green DNA, 72 h; series mostly up to 28.7 µM
Outline: as §1

DFO2036 = assay: as above; conditions: P. falciparum in erythrocytes, SYBR Green DNA, 72 h; series mostly up to 28.7 µM
Outline: as §1

DIV14 = assay: as above; conditions: P. falciparum in erythrocytes, SYBR Green DNA, 72 h; series mostly up to 28.7 µM
Outline: as §1

DIV17 = assay: as above; conditions: P. falciparum in erythrocytes, SYBR Green DNA, 72 h; series mostly up to 28.7 µM
Outline: as §1

DIV30 = assay: as above; conditions: P. falciparum in erythrocytes, SYBR Green DNA, 72 h; series mostly up to 28.7 µM
Outline: as §1

Dd2 = assay: as above; conditions: P. falciparum in erythrocytes, SYBR Green DNA, 72 h; series mostly up to 28.7 µM
Outline: as §1

ECU = assay: as above; conditions: P. falciparum in erythrocytes, SYBR Green DNA, 72 h; series mostly up to 28.7 µM
Outline: as §1

FAB9 = assay: as above; conditions: P. falciparum in erythrocytes, SYBR Green DNA, 72 h; series mostly up to 28.7 µM
Outline: as §1

GB4 = assay: as above; conditions: P. falciparum in erythrocytes, SYBR Green DNA, 72 h; series mostly up to 28.7 µM
Outline: as §1

HB3 = assay: as above; conditions: P. falciparum in erythrocytes, SYBR Green DNA, 72 h; series mostly up to 28.7 µM
Outline: as §1

ICS = assay: as above; conditions: P. falciparum in erythrocytes, SYBR Green DNA, 72 h; series mostly up to 28.7 µM
Outline: as §1

JCK = assay: as above; conditions: P. falciparum in erythrocytes, SYBR Green DNA, 72 h; series mostly up to 28.7 µM
Outline: as §1

N140 = assay: as above; conditions: P. falciparum in erythrocytes, SYBR Green DNA, 72 h; series mostly up to 28.7 µM
Outline: as §1

P93_24 = assay: as above; conditions: P. falciparum in erythrocytes, SYBR Green DNA, 72 h; series mostly up to 28.7 µM
Outline: as §1

P94_40 = assay: as above; conditions: P. falciparum in erythrocytes, SYBR Green DNA, 72 h; series mostly up to 28.7 µM
Outline: as §1

PAD = assay: as above; conditions: P. falciparum in erythrocytes, SYBR Green DNA, 72 h; series mostly up to 28.7 µM
Outline: as §1

PC15 = assay: as above; conditions: P. falciparum in erythrocytes, SYBR Green DNA, 72 h; series mostly up to 28.7 µM
Outline: as §1

PC49 = assay: as above; conditions: P. falciparum in erythrocytes, SYBR Green DNA, 72 h; series mostly up to 28.7 µM
Outline: as §1

SC27B = assay: as above; conditions: P. falciparum in erythrocytes, SYBR Green DNA, 72 h; series mostly up to 28.7 µM
Outline: as §1

TAB109 = assay: as above; conditions: P. falciparum in erythrocytes, SYBR Green DNA, 72 h; series mostly up to 28.7 µM
Outline: as §1

TAB113 = assay: as above; conditions: P. falciparum in erythrocytes, SYBR Green DNA, 72 h; series mostly up to 28.7 µM
Outline: as §1

TAB165 = assay: as above; conditions: P. falciparum in erythrocytes, SYBR Green DNA, 72 h; series mostly up to 28.7 µM
Outline: as §1

W2 = assay: as above; conditions: P. falciparum in erythrocytes, SYBR Green DNA, 72 h; series mostly up to 28.7 µM
Outline: as §1

Measured: Potency
Potency is the fitted concentration of half-maximal effect.

Chain of Ubiquitin carboxyl-terminal hydrolase 1 (Homo sapiens) (O94782 whole entry, looked up): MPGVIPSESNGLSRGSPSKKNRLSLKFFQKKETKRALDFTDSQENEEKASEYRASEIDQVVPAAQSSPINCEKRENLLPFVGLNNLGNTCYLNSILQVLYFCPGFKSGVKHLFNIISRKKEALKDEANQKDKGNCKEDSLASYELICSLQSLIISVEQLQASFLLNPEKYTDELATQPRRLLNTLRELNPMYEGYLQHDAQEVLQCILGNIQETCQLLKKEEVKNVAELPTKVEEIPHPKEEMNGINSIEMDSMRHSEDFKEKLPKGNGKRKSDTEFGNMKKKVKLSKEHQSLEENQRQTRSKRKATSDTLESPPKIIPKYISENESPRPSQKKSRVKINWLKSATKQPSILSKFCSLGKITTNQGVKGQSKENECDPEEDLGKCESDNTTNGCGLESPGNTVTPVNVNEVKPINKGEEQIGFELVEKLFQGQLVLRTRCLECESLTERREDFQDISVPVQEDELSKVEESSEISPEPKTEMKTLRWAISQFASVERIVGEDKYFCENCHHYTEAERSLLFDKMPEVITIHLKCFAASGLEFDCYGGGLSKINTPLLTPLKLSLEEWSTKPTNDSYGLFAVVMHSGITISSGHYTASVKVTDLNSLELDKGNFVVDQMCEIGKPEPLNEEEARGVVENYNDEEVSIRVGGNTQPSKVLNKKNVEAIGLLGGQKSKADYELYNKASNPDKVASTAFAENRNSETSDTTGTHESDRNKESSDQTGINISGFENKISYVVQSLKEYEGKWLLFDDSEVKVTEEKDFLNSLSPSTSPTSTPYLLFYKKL
Chain of Phospholipid hydroperoxide glutathione peroxidase GPX4 (Homo sapiens) (P36969 whole entry, looked up): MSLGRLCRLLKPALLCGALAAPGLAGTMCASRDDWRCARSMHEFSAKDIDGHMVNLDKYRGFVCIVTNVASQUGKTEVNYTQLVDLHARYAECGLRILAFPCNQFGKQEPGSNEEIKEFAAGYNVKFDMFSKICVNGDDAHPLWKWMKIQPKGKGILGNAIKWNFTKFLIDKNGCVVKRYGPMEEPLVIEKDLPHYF
Chain of Luciferin 4-monooxygenase (Photinus pyralis) (P08659 whole entry, looked up): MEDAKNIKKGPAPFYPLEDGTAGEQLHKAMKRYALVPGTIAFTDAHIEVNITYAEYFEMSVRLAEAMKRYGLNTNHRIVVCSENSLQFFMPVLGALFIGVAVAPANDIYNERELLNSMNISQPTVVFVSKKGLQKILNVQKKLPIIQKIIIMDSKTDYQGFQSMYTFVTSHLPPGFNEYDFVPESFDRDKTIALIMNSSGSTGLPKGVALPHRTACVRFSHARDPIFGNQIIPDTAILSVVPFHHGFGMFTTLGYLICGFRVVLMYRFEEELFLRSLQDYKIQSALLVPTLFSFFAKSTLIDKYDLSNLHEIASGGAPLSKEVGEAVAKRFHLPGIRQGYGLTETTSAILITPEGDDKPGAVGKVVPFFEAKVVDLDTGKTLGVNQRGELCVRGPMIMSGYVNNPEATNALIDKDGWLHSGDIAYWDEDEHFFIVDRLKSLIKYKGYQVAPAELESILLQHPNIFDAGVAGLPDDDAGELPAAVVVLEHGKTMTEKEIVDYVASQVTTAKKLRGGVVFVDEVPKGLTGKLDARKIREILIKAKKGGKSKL
Chain of Glutathione peroxidase 1 (Homo sapiens) (P07203 whole entry, looked up): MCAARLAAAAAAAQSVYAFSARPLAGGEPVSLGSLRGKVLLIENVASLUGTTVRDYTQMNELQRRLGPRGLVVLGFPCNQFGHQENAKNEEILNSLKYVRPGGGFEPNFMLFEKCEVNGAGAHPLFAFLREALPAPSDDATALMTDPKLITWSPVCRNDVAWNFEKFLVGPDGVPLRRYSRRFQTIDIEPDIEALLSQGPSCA

CCN1/C(=C/C=C/C=C/c2sc3ccccc3[n+]2CC)Sc2ccccc21
active: [1] 22.4 µM | [2] 32.2 µM | [3] 7.21 µM | [4] 1.43 µM | [5] 7.94 µM | [6]; parasite line A 2.82 µM | [6]; parasite line B 3.98 µM | 3D7 2 µM | 7G8 0.891 µM | AA1029 3.98 µM | AS120 5.01 µM | ATS189 4.47 µM | ATS95 5.01 µM | C2A 3.55 µM | CP185 3.98 µM | CP191 3.55 µM | CP192 5.36 µM | CP194 6.75 µM | CP201 12 µM | CP203 6.75 µM | CP211 6.01 µM | CP215 6.75 µM | CP217 4.47 µM | CP237 1.58 µM | CP238 3.16 µM | CP247 4.47 µM | CP250 3.98 µM | CP252 3.98 µM | CP256 4.47 µM | CP260 0.631 µM | CP265 5.01 µM | CP266 9.53 µM | CP268 12 µM | CP269 15.1 µM | CP286 0.708 µM | CP291 13.5 µM | CP297 12 µM | CP305 10.7 µM | CP315 12 µM | CP329 6.75 µM | CP335 1.07 µM | DFO2036 3.55 µM | DIV14 8.49 µM | DIV17 9.53 µM | DIV30 12 µM | Dd2 2.24 µM | ECU 4.47 µM | FAB9 3.16 µM | GB4 7.57 µM | HB3 2.24 µM | ICS 1 µM | JCK 11.2 µM | N140 5.62 µM | P93_24 3.55 µM | P94_40 3.98 µM | PAD 5.01 µM | PC15 4.47 µM | PC49 5.62 µM | SC27B 6.31 µM | TAB109 3.98 µM | TAB113 5.01 µM | TAB165 3.98 µM | W2 1.51 µM
inactive: CP262
